# This is part of a sample that, as a whole, favours compounds with a hit. Of some 83,000 tested, about 20% had one in any assay.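 The endpoint reported here, percent growth, reads 100 for growth as untreated, 0 for no net growth and -100 for all cells dead.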 Values without a mark were called inactive. The source made the active and inactive calls. The calls were made as follows: active = growth percent below 10; inactive = the rest.
# Columns and labels:
# Assay in all cases: NCI-60 one-dose screen, 48 h (100 = growth as untreated, 0 = no growth, -100 = all killed)
# DU-145 prostate = conditions: 10 µM unless noted
# K-562 leukemia = conditions: 10 µM unless noted
# MALME-3M melanoma = conditions: 10 µM unless noted
# RXF 393 renal = conditions: 10 µM unless noted
# SF-295 CNS = conditions: 10 µM unless noted
# UACC-257 melanoma = conditions: 10 µM unless noted
# SK-MEL-5 melanoma = conditions: 10 µM unless noted
# SK-MEL-2 melanoma = conditions: 10 µM unless noted
# ACHN renal = conditions: 10 µM unless noted
# HL-60(TB) leukemia = conditions: 10 µM unless noted
# CCRF-CEM leukemia = conditions: 10 µM unless noted
# OVCAR-8 ovarian = conditions: 10 µM unless noted
# IGROV1 ovarian = conditions: 10 µM
# OVCAR-3 ovarian = conditions: 10 µM unless noted
# NCI/ADR-RES ovarian = conditions: 10 µM unless noted
# HCC-2998 colon = conditions: 10 µM unless noted
# SNB-19 CNS = conditions: 10 µM unless noted
# LOX IMVI melanoma = conditions: 10 µM unless noted
# MOLT-4 leukemia = conditions: 10 µM
# T-47D breast = conditions: 10 µM unless noted
SMILES,growth (DU-145 prostate),growth (K-562 leukemia),growth (MALME-3M melanoma),growth (RXF 393 renal),growth (SF-295 CNS),growth (UACC-257 melanoma),growth (SK-MEL-5 melanoma),growth (SK-MEL-2 melanoma),growth (ACHN renal),growth (HL-60(TB) leukemia),growth (CCRF-CEM leukemia),growth (OVCAR-8 ovarian),growth (IGROV1 ovarian),growth (OVCAR-3 ovarian),growth (NCI/ADR-RES ovarian),growth (HCC-2998 colon),growth (SNB-19 CNS),growth (LOX IMVI melanoma),growth (MOLT-4 leukemia),growth (T-47D breast)
C[C@@H]1CC[C@@H]2[C@@H]1[C@H](OC(=O)/C=C/C1CCCCC1)[C@]1(C3CCCCC3)C[C@@H](OC(=O)CO)[C@@]2(C)O1,82.1%,44.1%,78.8%,13.3%,72.7%,61.7%,84.8%,73.7%,14.9%,8.36% (active),41.1%,23%,75.7%,70.6%,12.2%,49.5%,–,–,–,–
CCOC(=O)/C=C(\C)Nc1ccc(N/C(C)=C/C(=O)OCC)c2c1Oc1ccccc1O2,110%,81.7%,107%,0.357% (active),99.4%,109%,79.9%,100%,104%,63.4%,43.2%,96.7%,–,92.6%,99.5%,120%,115%,94.4%,75.5%,103%
CCC[CH2][Sn]([CH2]CCC)([CH2]CCC)[O]C(=O)CC,-97.7% (active),-30.2% (active),-75.8% (active),–,-81.4% (active),-94.2% (active),–,-83.2% (active),-96.7% (active),-1.98% (active),–,-70.4% (active),-80.2% (active),-99.1% (active),-87% (active),-94.5% (active),-75.6% (active),-83.3% (active),7.41% (active),-74.4% (active)
CC1=C(SCCC(=O)OCC(=O)NCCC[Te]c2ccccc2)C(=O)c2ccccc2C1=O,-6.6% (active),10.2%,-7.94% (active),25%,-35.6% (active),55.1%,-61.4% (active),-33.4% (active),12.4%,-2.74% (active),2.25% (active),5.76% (active),-35.5% (active),-25.6% (active),-10.5% (active),10.1%,9.54% (active),-12.6% (active),0.655% (active),18.9%
c1cnc2c(c1)ccc1ncccc12,107%,99.8%,118%,–,115%,96.6%,104%,–,90.7%,93.6%,95.6%,–,–,90.6%,78.4%,119%,95.7%,106%,100%,111%
CCC1([N+](=O)[O-])COP(=O)(NCc2cccnc2)OC1 (centres undefined),103%,106%,–,106%,104%,113%,107%,111%,113%,107%,101%,108%,118%,113%,112%,115%,108%,102%,111%,–
C[CH2][Sn]([CH2]C)([CH2]C)[NH]S(=O)(=O)c1ccc(C)cc1,113%,116%,110%,123%,104%,105%,110%,119%,–,104%,108%,104%,111%,113%,104%,99.9%,114%,92.3%,101%,100%
CNc1ccc(C(=O)CC(O)CCC(C)C2OC(=O)CC(O)CC(=O)CC(O)CC(O)CC(O)CC(O)CC3(O)CC(O)C(C(=O)OC)C(CC(O[C@@H]4O[C@H](C)[C@@H](O)[C@H](N)[C@@H]4O)/C=C/C=C/C=C/C=C/C=C/C=C/C=C/C2C)O3)cc1 (some centres undefined),-75.3% (active),34.5%,-78.6% (active),-20% (active),20.2%,-79.7% (active),2.72% (active),-8.57% (active),-79.5% (active),–,14.9%,-22.3% (active),3.21% (active),-15% (active),-35.9% (active),-43.9% (active),41.8%,-8.67% (active),-13.8% (active),-2.05% (active)

# — PubChem BioAssay (NCI)
